Assay results as given in PubChem BioAssay (NCATS).
Results filed as inconclusive are left out. Unmarked numbers belong to inactive results. Active and inactive are the calls of the source. Calls come from the whole dose curve; as a rule, active = well fitted inhibition curve with a large enough effect; inconclusive = small, poorly fitted or top-dose-only effect; inactive = no such curve, though single readings can be large or run the other way.

Assay: qHTS for Inhibitors of ATXN expression: Validation (AID 588378); note: nearly all actives have a fitted effect of over 75% in size
Details: cell-based ATXN2 expression reporter assay, luminescence; series mostly up to 57.1 µM; activity change, negative = inhibition: at the top concentration
Text: Spinocerebellar ataxia type 2 (SCA2) is a multisystem neurodegenerative disease caused by a dominantly-acting mutation leading to expansion of a polyQ domain in the ataxin-2 protein (ATXN2). SCA2 patients develop progressive ataxia and later lose function in other neuronal systems. Prominent parkinsonian signs develop in some patients. Similar to many neurodegenerative disorders, no symptomatic or disease-modifying treatments are known.
The primary objective of project is to identify compounds inhibiting ATXN2 expression and to test them for efficacy in SCA2 mouse models. To this end, in a collaboration between Dr. Daniel Scoles and scientists at NCGC, a cell-based assay adapted to high-throughput screening has been developed to screen the NIH Molecular Libraries Small Molecule Repository (MLSMR).
NIH Chemical Genomics Center [NCGC]
NIH Molecular Libraries Probe Centers Network [MLPCN]
Assay Submitter (PI): Stefan Pulst and Daniel Scoles, University of Utah
4 ul of HEK293-ATXN2-FFLuc cell suspension (TBD cells/microL in phenol-red free DMEM) are dispensed into Greiner white solid bottom 1536-well assay plates, yielding a final well density of TBD cells/well. Plates are incubated for 2 hrs at 37 degrees C in 5% humidified CO2 to allow cell attachment. Compounds are then transferred via Kalypsys pin tool equipped with 1536-pin array (10nl slotted pins, V&P Scientific, San Diego, CA). In addition, duplicate serial dilutions of the control compounds ChemBridge 5553825, a previously identified ATXN2 expression inhibitor, and a known luciferase inhibitor, are pin-transferred. After incubation at 37 degrees C in 5% humidified CO2 for 24 hrs, CellTiter-Fluor reagent (1 ul) (Promega, Madison, WI) is then added and plates are incubated for 30 minutes, before being transferred to a ViewLux high-throughput CCD imager (PerkinElmer), wherein single end-point fluorescence measurements are acquired using the 405 nm excitation/525 nm emission filter set to assess cell viability. Next, Bright-Glo luciferase substrate detection reagent (3 ul) (Promega, Madison, WI) is added to each well and incubated for an additional 5 minutes. Luminescence is then measured on the ViewLux imager equipped with a clear emission filter using a 2 sec exposure.
% is set by controls: 0 for no effect and ±100 for the full control effect; potency is the fitted concentration of half-maximal effect.

| SMILES | activity change, negative = inhibition [%] | Potency |
| --- | --- | --- |
| Oc1ccc(Cn2cc[nH]c2=S)cc1 | 11.1 | – |
| O=C(c1ccc2c(c1)OCCO2)N1CCCCC1 | 18.1 | – |
| N=C(N)c1ccccc1 | -8.7 | – |
| CCCc1c(OCCCOc2ccc(OCC(=O)O)cc2)ccc(C(C)=O)c1O | -9.6 | – |
| CCC1(O)CC2CN(CCc3c([nH]c4ccccc34)[C@@](C(=O)OC)(c3cc4c(cc3OC)N(C=O)C3[C@]45CCN4CC=C[C@@](CC)([C@@H](OC(C)=O)[C@]3(O)C(=O)OC)[C@H]45)C2)C1 (stereo not given in full) | 2.65 | – |
| Cc1nc(N=Nc2cc(S(=O)(=O)O)c3cc([N+](=O)[O-])cc(S(=O)(=O)O)c3c2)c(COP(=O)(O)O)c(C=O)c1O | -7.36 | – |
| O=C1Nc2ccc(I)cc2/C1=C/c1cc(Br)c(O)c(Br)c1 | -12 | – |
| O=C(O)c1cccnc1C(=O)O | -1.2 | – |
| OC[C@H]1O[C@@H](n2cnc3cncnc32)[C@H](O)[C@@H]1O | -7.69 | – |
| CCCCCCCCCCCCCCC[C@H](O)[C@H](N)CO | -14.3 | – |
| Cn1ccnc1 | -9.53 | – |
| NC/C=C\C(=O)O | 25 | – |
| O=c1oc(Cl)c(Cl)c2ccccc12 | -1.88 | – |
| COc1ccccc1N1CCN(CCCCN2C(=O)c3ccccc3C2=O)CC1 | 6.55 | – |
| O=c1ccn([C@@H]2O[C@H](COP(=O)(O)OP(=O)(O)O)[C@@H](O)[C@H]2O)c(=O)[nH]1 | -0.283 | – |
| NCCCCN | -1.17 | – |
| Cc1nc2n(c(=O)c1CCN1CCC(c3noc4cc(F)ccc34)CC1)CCCC2O (stereo not given) | -16 | – |
| N[C@@H](Cc1ccc(F)cc1)C(=O)O | -8.45 | – |
| COc1ccccc1N1CCN(CCCCNC(=O)c2ccc3ccccc3c2)CC1 | -4.4 | – |
| COc1ccc2c(c1)CCC1C2CC[C@@]2(C)C1CC[C@@H]2NCCCCCCN1C(=O)C=CC1=O (stereo not given in full) | -3.83 | – |

| SMILES | activity change, negative = inhibition [%] | Potency |
| --- | --- | --- |
| O=C(O)Cc1c[nH]c2ccc(O)cc12 | 8.07 | – |
| NC[C@@H]1O[C@H](c2ccccc2)Cc2c1ccc(O)c2O | -15.1 | – |
| O=C(O)/C=C/c1ccc(O)c(O)c1 | -7.52 | – |
| NCC(O)(CS(=O)(=O)O)c1ccc(Cl)cc1 (stereo not given) | 0.431 | – |
| Cn1c(=O)c2c(nc(/C=C/c3cccc(Cl)c3)n2C)n(C)c1=O | -7.67 | – |
| CCCCCCC(=O)OC1CC(C)(C)NC(C)(C)C1 | -2.33 | – |
| COc1cc(C(O)C(=O)O)ccc1O (stereo not given) | -6.28 | – |
| O=c1cc(-c2ccccc2F)[nH]c2cc3c(cc12)OCO3 | 18.5 | – |
| Nn1nnc2ccccc21 | -4.03 | – |
| N=C(N)SCCN | -6 | – |
| COc1ccc(NC(=O)c2ccc(-c3ccc(-c4noc(C)n4)cc3C)cc2)cc1N1CCN(C)CC1 | – | 22.4 µM (active) |
| NC(N)=N[C@@H](CCC(=O)O)C(=O)O | -9.6 | – |
| CCN(c1nc(N)c(C(=O)N=C(N)N)nc1Cl)C(C)C | -28 | – |
| CC(N)(Cc1ccc(O)c(O)c1)C(=O)O (stereo not given) | -29.2 | – |
| Nc1ncnc2c1ncn2C1CCCC1 | 9.33 | – |
| Cn1c(=O)[nH]c2ncn(C)c2c1=O | -15.6 | – |
| c1ccc2nc(C3=NCCN3)ccc2c1 | -1.83 | – |
| Cn1cc(C(F)(F)F)nc1-c1ccc(OCC(O)CNCCOc2ccc(O)c(C(N)=O)c2)cc1 (stereo not given) | -5.3 | – |
| CC1=C(/C=C/C(C)=C/C=C/C(C)=C\C(=O)O)C(C)(C)CCC1 | -0.906 | – |
| Cn1c(=O)c2[nH]c(-c3ccc(S(=O)(=O)O)cc3)nc2n(C)c1=O | -11.2 | – |
